{"source": "PubChem BioAssay AID1491", "about": "(National Center for Advancing Translational Sciences (NCATS), 2009)", "note": "“And” between values parts separate entries of the source, which are not always exact repeats. Equal values may be shown once. Inconclusive results are not listed. Where a call stands in place of a potency, no number is given. The source made the active and inactive calls. Calls follow the shape of the dose curve; as a rule, active = well fitted inhibition curve with a large enough effect in the main read-out, with a control signal flat; inconclusive = small, poorly fitted or top-dose-only effect, or a change in a side signal; inactive = flat fitted curve, though single readings scatter. Potency is read from the fitted curve at half-maximal effect.", "data": [{"target": "Neuropeptide S receptor (Homo sapiens) (UniProt Q6W5P4)", "sequence (Q6W5P4 whole entry, looked up)": "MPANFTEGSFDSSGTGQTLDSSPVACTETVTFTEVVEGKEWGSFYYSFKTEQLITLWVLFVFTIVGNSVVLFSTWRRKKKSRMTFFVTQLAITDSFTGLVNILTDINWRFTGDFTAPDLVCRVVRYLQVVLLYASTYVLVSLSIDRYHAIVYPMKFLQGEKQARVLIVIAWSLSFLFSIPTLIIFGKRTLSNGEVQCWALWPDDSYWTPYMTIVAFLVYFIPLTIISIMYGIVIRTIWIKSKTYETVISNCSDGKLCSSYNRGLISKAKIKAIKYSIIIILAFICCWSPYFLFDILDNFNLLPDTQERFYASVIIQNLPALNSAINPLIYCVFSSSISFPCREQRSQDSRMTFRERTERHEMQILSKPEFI", "test": "Confirmation Concentration-Response Assay for Antagonists of the Neuropeptide S Receptor: cAMP Signal Transduction", "conditions": "CHO-NPSR cells, cAMP TR-FRET, antagonist mode; series mostly up to 22.3 µM", "outline": "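LANCE TR-FRET cAMP read-out: 665/620 nm emission ratio, with the 620 nm donor channel also reported, after 2 h RT detection. Stably transfected CHO-NPSR cells got compound titrations and 100 nM NPS in stimulation reagent for 60 min at 37C. IC50 came from Hill fits.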", "values": [{"smiles": "COc1ccc(/C=N/n2cncn2)cc1Cn1cc([N+](=O)[O-])cn1", "Potency": "inactive"}, {"smiles": "O=c1cc(CNCCCO)c2ccccc2[nH]1", "Potency": "inactive"}, {"smiles": "c1ccc(-c2ccc(-c3nc(-c4cccnc4)no3)cc2)cc1", "Potency": "inactive"}, {"smiles": "CN(C)c1ccc(N2CN=C3SCC(=O)N3C2)cc1", "Potency": "inactive"}, {"smiles": "Cc1cccc(N2CCN(C(=O)c3ccc(CNc4c(N5CCC(C)CC5)c(=O)c4=O)cc3)CC2)c1C", "Potency": "inactive"}, {"smiles": "CCOC(=O)CC(=O)Nc1ncnc2c1C(c1ccccc1)c1c(ccc3ccccc13)O2", "note": "(configuration not stated)", "Potency": "0.794 µM (active)"}, {"smiles": "O=C(c1ccccc1)N(C(=O)c1ccccc1)c1ncnc2c1C(c1ccccc1)c1c(ccc3ccccc13)O2", "note": "(configuration not stated)", "Potency": "3.16 µM (active)"}, {"smiles": "Cn1c(COc2ccccc2)nnc1SCc1cc(=O)[nH]c2ccccc12", "Potency": "inactive"}, {"smiles": "CN(C)C(=O)Oc1cccc([N+](C)(C)C)c1", "Potency": "inactive"}, {"smiles": "CC1C(c2ccccc2)N(C)C(c2ccccc2)CC1(O)c1ccccc1", "note": "(configuration not stated)", "Potency": "inactive"}, {"smiles": "NC(=S)N/N=C/c1ncc(C(F)(F)F)cc1Cl", "Potency": "inactive"}, {"smiles": "Nc1ncnc2c1C(c1ccccc1)c1c(ccc3ccccc13)O2", "note": "(configuration not stated)", "Potency": "1 µM (active)"}, {"smiles": "O=C(c1ccccc1-c1nc2ccccc2[nH]1)N1CCCCC1", "Potency": "inactive"}, {"smiles": "C=CCn1c(SCCN2C(=O)c3ccccc3C2=O)nc2scc(-c3ccccc3)c2c1=O", "Potency": "inactive"}, {"smiles": "CCc1ccc2oc(-c3cc(N)cc(C)c3O)nc2c1", "Potency": "inactive"}, {"smiles": "COc1ccc(CCNC(=O)CC(c2ccccc2)c2cccc(C)c2O)cc1OC", "note": "(configuration not stated)", "Potency": "inactive"}, {"smiles": "N=c1c2c(ncn1-c1ccccc1)Oc1ccc3ccccc3c1C2c1ccc2c(c1)OCCO2", "note": "(configuration not stated)", "Potency": "1.41 µM (active)"}, {"smiles": "Brc1ccc(CSc2ncn[nH]2)cc1", "Potency": "inactive"}, {"smiles": "O=C1CC(NCc2ccncc2)C(=O)N1c1ccccc1", "note": "(configuration not stated)", "Potency": "inactive"}, {"smiles": "Cc1nn(C(=O)c2cccs2)c(N)c1-c1ccccc1", "Potency": "inactive"}, {"smiles": "CCOc1ccccc1NC1=CC(=O)CC(c2ccccc2)C1", "note": "(configuration not stated)", "Potency": "inactive"}, {"smiles": "CN(C)S(=O)(=O)Nc1ccccc1C(N)=O", "Potency": "inactive"}, {"smiles": "COc1ccc(N=C2S/C(=C\\c3ccc(N4CCOCC4)o3)C(=O)N2CCc2c[nH]c3ccccc23)cc1", "Potency": "2.24 µM (active)"}, {"smiles": "CCSc1nc2c(c(=O)n1Cc1ccccc1)SC(C)C2", "note": "(configuration not stated)", "Potency": "inactive"}, {"smiles": "C=CCOc1c(Cl)cc(CNc2ccc(N(C)C)cc2)cc1OC", "Potency": "inactive"}, {"smiles": "O=C(/C(=C/c1ccc(Cl)cc1)c1nc2ccccc2[nH]1)c1cccs1", "Potency": "8.91 µM (active)"}, {"smiles": "COc1cccc(N2CCN(c3ncnc4c3[nH]c3ccc(F)cc34)CC2C)c1", "note": "(configuration not stated)", "Potency": "5.62 µM (active)"}, {"smiles": "COc1cccc(C2c3c(ncn(-c4ccccc4)c3=N)Oc3ccc4ccccc4c32)c1", "note": "(configuration not stated)", "Potency": "2 µM (active) and 1.58 µM (active)"}, {"smiles": "CCCCOc1ccc(OCCCN2CCOCC2)cc1", "Potency": "inactive"}, {"smiles": "O=C(Nc1nccs1)C1CCCN1S(=O)(=O)c1ccc(Cl)cc1", "note": "(configuration not stated)", "Potency": "inactive"}, {"smiles": "COc1ccc(OC)c(C2C(C(=O)Nc3nc4ccccc4s3)=C(C)NC3=C2C(=O)CCC3)c1", "note": "(configuration not stated)", "Potency": "2.82 µM (active)"}, {"smiles": "Nc1ccc(-c2nc3c(Cl)cc(N)cc3[nH]2)cc1", "Potency": "inactive"}, {"smiles": "N#Cc1cnn(-c2ncnc3sc4c(c23)CCCC4)c1N", "Potency": "inactive"}, {"smiles": "O=[N+]([O-])c1ccc(N=Nc2ccc(O)cc2O)cc1", "Potency": "inactive"}, {"smiles": "COc1ccccc1C1c2c(ncn(-c3ccccc3)c2=N)Oc2ccc3ccccc3c21", "note": "(configuration not stated)", "Potency": "17.8 µM (active)"}, {"smiles": "CCCCCN1C=CC=C/C1=C\\C=C(C#N)C#N", "Potency": "inactive"}, {"smiles": "O=C(O)C1CCN(c2nc(-c3ccccc3)nc3c2oc2ccccc23)CC1", "Potency": "inactive"}]}]}
